# High-throughput results: PubChem, National Center for Advancing Translational Sciences (NCATS)
# A selection: hits, their analogues and other compounds. The true share with any hit is near 2.8%.
# IP6K1 inh: Primary qHTS assay for small molecule inhibitors of Inositol hexaphosphate kinase 1 (IP6K1); IP6K1 kinase, ADP-Glo luminescence, 2 h; stronger effect = lower value; AID 1645851, 2021; activity change, % (series mostly up to about 58 µM); 0.81% of 140,000 active; Inositol hexakisphosphate kinase 1 (Homo sapiens), Q92551; in the data active = activity change below about -25%; also: % is scaled to controls: 0 for no effect and ±100 for the full control effect
#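 ADP-Glo luminescence measures ADP made by human IP6K1 during a 2 h RT reaction with ATP/IP6 (mix at 1.3 mM/130 uM); top library doses 57.5 and 19.1 uM final.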
# HEK293 viab: GF-AFC viability counterscreen for inhibitors of alpha-synuclein gene (SNCA) expression; Potency, µM (top dose mostly 57.1 µM), inactives show at the highest dose activity change, negative = cytotoxicity, usual class: cytotoxic; HEK-293-SNCA-luc viability, GF-AFC fluorescence, 24 h; 0.12% of 150,000 active; AID 1671193, 2021;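 also: potency is read from the fitted curve at half-maximal effect; 0% = DMSO-treated cells and -100% = medium-only wells without cells; nearly all actives have a fitted effect of over 30% in size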
#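 Cytotoxicity counterscreen: after 24 h compound treatment of genome-edited SNCA-luciferase HEK-293 cells, live-cell protease substrate GF-AFC read by fluorescence after 30 min; activity scaled between DMSO (0%) and medium-only (-100%), curves Hill-fitted.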
# SNCA expr inh: Primary qHTS assay for inhibitors of alpha-synuclein gene (SNCA) expression | HEK-293 SNCA-luciferase knock-in, luminescence, 24 h | Potency, µM (titrated, usually from 57.2 µM), for inactives: at the highest dose activity change, negative = inhibition, hits mostly inhibitors | 0.17% of 140,000 active;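 also: potency is read from the fitted curve at half-maximal effect; plate controls were DMSO cells for no effect and cell-free wells for full effect; nearly all actives have a fitted effect of over 45% in size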
# KDM5B inhibitor: Primary screen for KDM5B Histone Demethylases FDH-coupled qHTS | Potency, µM (series often up to 57.7 µM), most hits filed as inhibitors | 2.6% of 220,000 active | Lysine-specific demethylase 5B (Homo sapiens), Q9UGL1 | AID 1347165, 2019 | KDM5B demethylase, FDH-coupled NADH fluorescence (FDH is formaldehyde dehydrogenase); also: potency is read from the fitted curve at half-maximal effect; 0% is about no effect; nearly all actives have a fitted effect of over 70% in size
#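 Inhibition is measured as reduced NADH fluorescence generation from FDH coupling to formaldehyde release. Truncated KDM5BΔAP at 200 nM final acts on H3K4me3 peptide (12.5 µM in substrate mix) in pH 7.5 HEPES buffer with Tween-20, 30 min, room temperature.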
# * = called active by the depositor; i = inactive; ? = inconclusive; . = no result shown; [ ] = another dose, or the depositor's remark. Unless noted, calls follow the shape of the dose curve; as a rule, active = well fitted curve in the direction sought with a large enough effect; inconclusive = small, poorly fitted or top-dose-only effect, or another doubt; inactive = no such curve, though single readings can be large; an effect the other way counts as inactive or inconclusive.
SMILES,IP6K1 inh,HEK293 viab,SNCA expr inh,KDM5B inhibitor
Cc1noc(-c2ccn3c(CNC(=O)Cc4cccc(F)c4)nnc3c2)n1,39.4,13.6%,27.0%,28.2µM*
Cc1cc(C)c(O)c(NC(=O)Cc2nn(C)c(=O)c3ccccc23)c1,.,.,.,i
CCOc1ccccc1Oc1coc2cc(OC(=O)c3ccc4c(c3)OCO4)ccc2c1=O,.,.,.,i
CCC(C=C[C@@H]1OC(=O)C=C[C@H]1C)=C[C@H](C)CC=CC(C)=C[C@@H](C)C(=O)[C@@H](C)[C@H](O)[C@@H](C)CC(C)=CC(=O)O,.,?,0.16µM*,.
COc1cccc(-c2cc(-c3c(C)noc3C)c3cncn3c2)c1,-10.7,-8.2%[87.6 µM],8.5%[87.6 µM],?
CC(C)C(=O)N1CC(=O)N(C2CCCCC2)CC(OCc2ccccc2)C1 (configuration not stated),6.8,5.3%,-10.7%,i
COCCNC(=O)c1cc(C2CC2)nc2c1c(C1CCCN1)nn2C (configuration not stated),3.9,0.8%,-0.1%,79.4µM*
Cc1ccc(CNC(=O)C2CCN(c3cc(C(F)(F)F)ncn3)CC2)cc1,15.7,-10.4%,-10.3%,i
CCCC(=O)N1Cc2ccccc2CC2(CCCN2CCC)C1 (configuration not stated),-7.7,-7.7%,51.9%,?
Cc1oc(-c2cccc(C(F)(F)F)c2)nc1CN1CCCC(CO)C1 (configuration not stated),45.3,-3.2%,-0.7%,i
O=C(C1CCCN(c2nc3ncccc3o2)C1)N1CCCC1 (configuration not stated),11.0,-8.3%[87.6 µM],-11.4%[87.6 µM],25.1µM*
CN(c1cc(=O)c2ccnc(N3CCOCC3)c2o1)C1CCOCC1,-17.5,-6.1%[87.6 µM],-1.3%[87.6 µM],?
CCOc1ccc(C(c2c(C)[nH]n(-c3ccccc3)c2=O)c2c(C)[nH]n(-c3ccccc3)c2=O)cc1OC,-30.3*,?,35.5%,?
O=C(c1nc2cccnc2n(C2CCCC2)c1=O)N1CCN([S+](=O)([O-])c2ccccc2)CC1,-6.6,-3.8%,5.7%,.
O=S(=O)(c1ccccc1)c1nnn2c1nc(N1CCCCC1)c1ccccc12,-4.1,4.4%,8.3%,?
CCCC(=O)N1CC(=O)Nc2ccc(Cl)cc2C1c1ccccc1 (configuration not stated),-18.1,-6.0%,-11.9%,i
COc1ccc(-c2cc(C(=O)NCC(C)C)c3c(C4CCCN4)nn(C)c3n2)cc1 (configuration not stated),14.8,-11.0%,10.7%,50.1µM*
CN(Cc1ccc(F)cc1)c1ccc2ncc(Nc3ccnc(N4CCOCC4)c3)n2n1,-21.1,-17.9%[87.6 µM],?,28.2µM*
O=C(c1ccc(F)cc1)N1CCCC(c2nc(-c3ccc(F)cc3)no2)C1 (configuration not stated),-1.8,-11.4%,.,.
Cc1ccc2c(C(=O)NCc3ccc(Cl)nc3)cnn2c1,-3.8,14.5%[87.6 µM],16.4%[87.6 µM],39.8µM*
COCCN1Cc2ccc(NCc3ccccc3)nc2C(C)(C(=O)N(C)CCOC)C1 (configuration not stated),8.1,27.2%[87.6 µM],-22.7%[87.6 µM],35.5µM*
CC(C)NC(=O)N[C@H]1CCN2C(=O)c3cc(/C=C/c4ccccc4)ccc3NC(=O)[C@H]12,-9.3,1.3%[87.6 µM],9.6%[87.6 µM],35.5µM*
COc1ccc(-c2ccnc3nc(Cc4ccc(F)cc4)nn23)c(F)c1,-11.0,-5.5%,-13.1%,25.1µM*
CCCC(=O)N1CCc2nc(OCC)ccc2C1,-24.9,2.4%[12.5 µM],?,i
CC(C)C[C@@H]1N[C@H](C(=O)N2CCCC2)Cc2c[nH]c3cccc1c23,-4.1,-19.0%[87.6 µM],-6.9%[87.6 µM],?
SMILES,IP6K1 inh,HEK293 viab,SNCA expr inh,KDM5B inhibitor
CN1CCOc2c(C(=O)NCc3cnn(C)c3)cc(-c3ccccc3O)cc21,-15.2,-9.0%[87.6 µM],10.5%[87.6 µM],28.2µM*
COC[C@@H]1CCCN1Cc1cc2cc3c(cc2[nH]c1=O)OCO3,10.8,8.2%,-7.2%,28.2µM*
Cc1ccc(S(=O)(=O)c2nnn3c2nc(N2CCOCC2)c2ccccc23)cc1,-2.8,7.6%,7.6%,79.4µM*
CN(CC1CCN(CCc2cccc(F)c2)CC1)C(=O)[C@@H](N)Cc1cnc[nH]1,-6.8,-26.9%,31.8%,i
COc1ccc(-c2cc(-c3ccncc3)cn3cncc23)cc1,-12.6,-15.1%[87.6 µM],?,39.8µM*
Clc1ccccc1C1(c2ccnc(C3CC3)n2)CCNCC1,5.0,?,-6.3%,i
CC(C)NC(=O)CN1CCN(C(=O)c2cc3cc(Cl)ccc3[nH]2)CC1,.,.,.,i
O=C(Cc1cccc(Cl)c1)NCc1ccnc2[nH]ccc12,16.2,15.7%[87.6 µM],32.1%[87.6 µM],i
COc1ccc(Nc2cnc3ccc(-c4ccccc4)nn23)cc1,7.6,-4.9%[87.6 µM],-12.2%[87.6 µM],i
CCC(C)NC(=O)Cn1c(=O)n(-c2ccc(C)c(C)c2)c(=O)c2c3c(sc21)CCCCC3 (configuration not stated),-11.3,-9.5%,-10.2%,i
O=C(Nc1ccc(Cl)nc1)c1cc2cccnn2n1,8.3,-2.5%[87.6 µM],73.2%[87.6 µM],35.5µM*
COc1cccc([S+](=O)([O-])N2CCC3(COc4ccccc4C(=O)N3)C2)c1 (configuration not stated),19.9,1.8%,12.1%,31.6µM*
CN1C(=O)C(c2ccccc2)CC12CCN(C(=O)C1CCC1)CC2 (configuration not stated),-5.1,2.4%,-16.0%,i
COC(=O)N1CCN(c2nc3ncccc3o2)CC1,-0.9,-6.1%[87.6 µM],1.7%[87.6 µM],?
COC(=O)c1c(NC(C)=O)c2c3c(sc2n1Cc1cc(C)ccc1C)CCCC3,8.6,?,2.9%,i
O=C(NCc1ccc(Cl)cc1)c1ccc2cc[nH]c2n1,10.1,-4.0%[87.6 µM],32.7%[87.6 µM],112µM*
Cc1nc(CN2CCN(C(=O)CC3COCCN3)CC2)cs1 (configuration not stated),1.5,-2.4%,12.4%,i
O=C(NC1CCCC1)NC1CCN(c2nc3ncccc3o2)CC1,-3.8,-21.4%[87.6 µM],10.5%[87.6 µM],35.5µM*
CCOCC(=O)N1CCC2(CC1)C(OC)C(=O)N2CC1CC1 (configuration not stated),1.7,4.4%,25.8%,.
CCOC(=O)c1ccc(N2C(=O)c3n[nH]c(-c4cccs4)c3C2c2ccc(C)cc2)cc1 (configuration not stated),-9.8,-1.8%,23.3%,i
Cn1nc(C2CCCN2)c2c(C(=O)NCC(F)(F)F)cc(C3CC3)nc21 (configuration not stated),-4.2,12.6%,26.5%,79.4µM*
CC1(COc2ccccc2)COc2ccc(C(=O)NCc3cccnc3)cc2N1 (configuration not stated),-1.1,3.8%[87.6 µM],-6.3%[87.6 µM],35.5µM*
COCc1nc2nc(-c3ccccc3)c(-c3ccnc(OC)c3)cc2n1C,7.0,4.2%[87.6 µM],-16.3%[87.6 µM],i
CN(C)C[C@@H]1CN(c2ccccn2)C[C@H]1NC(=O)NC1CCCCC1,9.2,-8.1%,5.5%,31.6µM*
CC1(C(=O)O)CCN([S+](=O)([O-])c2cccc(C(F)(F)F)c2)CC1,1.0,-1.9%,-10.0%,i
